In all, about 640,000 compounds went through this assay and about 9,300 (1.5%) were called active. The full list was thinned out, with actives kept by preference. Unmarked numbers belong to inactive results. Rule as the data show it: active = inhibition above about 32%; inactive = the rest.

The experiment in a line: TEAD-YAP interaction inhibition, primary screen, TEAD-YAP interaction inhibitor project, luminescence, HEK-TIYL cells (AID 1259422).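 Also: 0% = median of test compound wells and 100% = reference inhibitor wells.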 The settings on record: TEAD-Gal4/YAP UAS-luciferase luminescence, at 9.12 µM, active compounds read high.
Regarding `CCCCC[n+]1ccc(-c2cc[n+](CCCCC)cc2)cc1`, the inhibition was 56.5% (active). The same measure for `O=C(c1ccccc1)c1cc(Cl)ccc1N1C(=O)c2ccccc2C1=O`: -3.06%; for `CC(=O)Nc1cc([N+](=O)[O-])ccc1N1CCN(C)CC1`: -2.87%; for `CCOc1ccc(C(Nc2ccccc2)P2(=S)OCC(C)(C)CO2)cc1` (stereo not given): 5.04%. With `CN(C)P(=O)(c1cccc(C(=O)O)c1)N(C)C` the figure was -4.89%. With `C(=N\N1CCCCC1)/c1c[nH]c2ccccc12`, the inhibition was 4.68%.

Consider `C[C@@H]1C[C@H]2CC[C@H](O2)[C@H](C)C(=O)O[C@@H](C)C[C@@H]2CC[C@@H](O2)[C@@H](C)C(=O)O[C@H](C)C[C@H]2CC[C@H](O2)[C@H](C)C(=O)O[C@@H](C)C[C@@H]2CC[C@@H](O2)[C@@H](C)C(=O)O1`, for which the inhibition was 94.6% (active). Turning to `Cc1ccc2nc(NC(=O)c3c(O)c4c(n(Cc5ccco5)c3=O)CCCC4)sc2c1`, the inhibition is -4.37%. As to `COc1cc(CN2CCN(C)CC2)ccc1O`, the inhibition was 4.62%. With `COc1ccc(C(C[N+](=O)[O-])c2c(-c3ccccc3)[nH]c3ccccc23)cc1` (stereo not given) the figure was 52.6% (active); with `CCOC(=O)C1C2NC(=S)NC1(C)Oc1cc(OC)ccc12` (stereo not given), 0.95%; with `COc1ccc(C=C(C#N)C#N)c(C)c1C`, -13.8%. With `C=C(C)CN(CC)C(C)Cc1ccc(OC)c(OC)c1` (stereo not given) the figure was -4.32%. The same measure for `c1ccc2c(c1)[I+]c1ccccc1-2`: 60% (active). Turning to `CC1=CC(=Cc2sc3ccccc3[n+]2C)C=C(C)O1`, the inhibition is 85.8% (active). Turning to `O=C(Cc1ccc(F)cc1)N(Cc1ccco1)C1CCN(Cc2ccncc2)CC1`, the inhibition was -7.86%. With `CCC(=O)C1=C(C)OC(N)=C(C(=O)OC)C12C(=O)Nc1ccccc12` (stereo not given) the figure was 3.18%. As for `O=C1CC(=O)N(C2CCCCCC2)C(=O)N1`, the inhibition was -0.34%. For `COc1cc(/C=C2\C(=O)NC(=O)N(c3ccccc3)C2=O)ccc1O`, the inhibition was 11.5%. The same measure for `Cc1[nH]c2c(F)cccc2c1CCN`: 1.82%. Consider `COc1ccc(-n2c(-c3ccccc3)nc3ccccc3c2=O)cc1`, for which the inhibition is 1.69%. With `N#C/C(=C\c1cc2c(cc1Cl)OCO2)c1nn(CCO)c(N)c1C#N` the figure was -18.8%. The same measure for `O=C1NC(=S)NC(=O)C1=Cc1ccc(-c2ccccc2)o1`: 1.36%. With `N#Cc1ccc(NC(=O)COC(=O)CCC2CCCC2)cc1Cl` the figure was 0.25%; with `c1ccc2c(CCNC3CC4CCC3C4)c[nH]c2c1` (stereo not given), -1.36%; with `CN[C@@H]1C[C@H]2O[C@@](C)([C@@H]1OC)n1c3ccccc3c3c4c(c5c6ccccc6n2c5c31)C(=O)NC4`, 102% (active).

As to `CCOc1cc2c(cc1C=C(C#N)C#N)OCO2`, the inhibition is -1.58%. The same measure for `Cc1cc2c(cc1Br)NC(=O)C2(c1c(O)n(C)c(=O)n(C)c1=O)C(C#N)C#N` (stereo not given): -14.6%; for `CC[n+]1c(/C=C/C=C2\N(C)c3ccccc3C2(C)C)n(-c2ccccc2)c2ccc(Cl)cc21`: 91.8% (active); for `CCCCOc1ccccc1C1C(C#N)=C(N)Oc2c1c(=O)oc1ccccc21` (stereo not given): -0.47%.

Regarding `C=C1C[C@@H](c2ccccc2)N2CCC[C@H]2[C@H]1C`, the inhibition is -6.5%. With `CCOC(=O)C1=C(N)Oc2n[nH]c(C)c2C12C(=O)Nc1ccc(Br)cc12` (stereo not given) the figure was 4.72%; with `COc1ccc2c(c1)c(C(=O)N1CCN(C)CC1)c(C)n2C`, -6.79%; with `Cc1ccc(NC(=O)C2C3c4ccccc4C(c4ccccc43)C2C(=O)O)cc1` (stereo not given), -0.29%. The same measure for `CCCCCCOc1ccc(C=C2C(=O)NC(=S)NC2=O)cc1`: 13%.

Usually inhibition stands for the relative decrease from the control value, in per cent.

Values taken from PubChem BioAssay AID1259422 (The Scripps Research Institute Molecular Screening Center, 2018).
